PubChem BioAssay
Calls of active or inactive are those of the source.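 How the source made its calls: active means fluorescence slope after compound addition differing from the mean of all screened samples at 99.7% confidence, in either direction; inactive means the rest.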

Biological target: Alpha-2C adrenergic receptor (Homo sapiens) (UniProt P18825)
Assay: compounds altering alpha2C-coupled GIRK flux – cell-based, HEK293 alpha2C/GIRK1/2, thallium flux, primary screen (AID 624);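 further: slope of fluorescence ratio to pre-addition baseline per second over 15 to 24 s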
Settings: thallium flux BTC fluorescence, at 10 µM, actives lie on both sides

Chain of Alpha-2C adrenergic receptor (Homo sapiens) (P18825 whole entry, looked up): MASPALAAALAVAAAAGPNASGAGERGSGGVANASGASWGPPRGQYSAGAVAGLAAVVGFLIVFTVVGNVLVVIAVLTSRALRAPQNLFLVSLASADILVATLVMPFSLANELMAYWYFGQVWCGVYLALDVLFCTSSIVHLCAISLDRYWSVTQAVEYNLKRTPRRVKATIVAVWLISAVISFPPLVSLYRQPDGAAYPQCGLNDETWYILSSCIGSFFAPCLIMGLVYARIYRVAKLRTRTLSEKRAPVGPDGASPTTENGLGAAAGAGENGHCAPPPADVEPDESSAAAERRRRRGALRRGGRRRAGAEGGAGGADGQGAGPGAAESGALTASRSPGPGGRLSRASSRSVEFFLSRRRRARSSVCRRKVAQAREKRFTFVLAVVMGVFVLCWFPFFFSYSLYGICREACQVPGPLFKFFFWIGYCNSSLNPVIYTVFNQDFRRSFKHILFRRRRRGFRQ

slope, inactive:
N#CC1=C(N)OC2=C(C(=O)CCC2)C1CCc1ccccc1 (centres undefined) 0.00639, CC(=N\O)/C(CN(C)C)=N/O 0.0061, CCOC(=O)C1/C(=N\O)CC(C)(O)C(C(=O)OCC)C1c1ccc(N(C)C)cc1 (centres undefined) 0.00546, CCOc1cc(C2Nc3ccccc3C(=O)N2c2ccccc2OC)ccc1O (centres undefined) 0.0046, CCOC(=O)C1=C(N)c2ccccc2CC1C(C)C (centres undefined) 0.00503, CCOc1ccc2nc(SCC(=O)Nc3ncccn3)[nH]c2c1 0.00651, O=C(CCN1C(=O)c2ccccc2C1=O)OCN1C(=O)c2ccccc2C1=O 0.00721, CCOC(=O)Cc1nnc(Nc2cccc(O)c2)c2ccccc12 0.00496, Cc1cc(/C=N\O)c(C)n1-c1ccncc1 0.00523, Cc1ccc(NC(=O)CSC2=C(C#N)C(c3ccc4c(c3)OCO4)CC(=O)N2)cc1C (centres undefined) 0.00695, CC1(C2(O)CC(c3ccccc3)ON2)CCCCC1 (centres undefined) 0.0054, COc1ccc(Cn2c(N)c(C#N)c3nc4ccccc4nc32)cc1OC 0.00453, Cc1nnc(SCC(=O)N2CCC(C(N)=O)CC2)s1 0.00689, C=CCn1c(SCC(=O)c2ccccc2)nnc1-c1ccc2c(c1)OCO2 0.00455, CC(C)(C)c1ccc(O)c(N)c1 0.00563, CC(=O)Nc1ccc(-c2cc3ccccc3o2)cc1 0.00496, COC(=O)c1ccccc1NC(=O)CSc1nnc(-c2ccncc2)o1 0.00552, Cc1c(C=NCCOCc2ccccc2)cnn1C 0.00503, CCS(=O)(=O)CCn1c([N+](=O)[O-])cnc1C 0.00495, Cc1ccc(-n2c(N)c(C(N)=O)sc2=S)cc1 0.00443, CCN(CC)CCOC(=O)C1(c2ccc(OC)c(OC)c2)CCCC1 0.00483, CCN(CC)C(=O)c1sc2nc(-c3cccs3)cc(-c3cccs3)c2c1N 0.00378, COc1ccc(/C(O)=C2/C(=O)C(=O)N(CCN(C)C)C2c2ccccn2)cc1OC (centres undefined) 0.00777, CC1(C(=O)CSc2nc3ccccc3s2)CCC(=O)O1 (centres undefined) 0.00616, O=C(O)CC1Sc2nc3ccccc3n2C1=O (centres undefined) 0.00572, CC(=O)Nc1ccc(Oc2ccc3nc(C)[nH]c3c2)cc1 0.00532, CC(C)c1nc(NCC2CCCO2)c(C#N)c2c1COC(C)(C)C2 (centres undefined) 0.00432, N#Cc1nc(COc2ccc(Br)cc2)oc1N1CCCC1 0.00386, CCCC1Cc2c(sc3ncnc(N)c23)CO1 (centres undefined) 0.00633, Cc1nc(Sc2cccn2C)c(C(F)(F)F)c(=O)[nH]1 0.00534, COC(=O)c1cc(Br)c(=O)n(-c2nccs2)c1 0.00443, Cc1ccc(SCc2[nH]nc3c2C(c2ccc(C)o2)C(C#N)=C(N)O3)cc1 (centres undefined) 0.0059, COc1cccc(C2C(C(=O)c3cc4ccccc4o3)=C(O)C(=O)N2CCN(C)C)c1OC (centres undefined) 0.0034, Cc1cc(C)n(CC2CC(=O)N(c3ccc(Cl)c(Cl)c3)C2=O)n1 (centres undefined) 0.0052, CN1CCN(c2nc3c(c(=O)n(C)c(=O)n3C)n2Cc2cccc3ccccc23)CC1 0.00582, CC(C)C(=O)N1CCN(c2nc(-c3ccccc3)c3c(c2C#N)CCCC3)CC1 0.0045, CCSc1nc(O)c(C2OC(=O)c3c2ccc(OC)c3OC)c(=O)n1-c1ccccc1 (centres undefined) 0.00632, COc1cccc(NC(=O)CC2SC(=Nc3ccccc3)NC2=O)c1 (centres undefined) 0.00453, Cc1nnc(NCc2n[nH]c(=O)c3ccccc23)c2ccccc12 0.00499
